Composite z-score, composite Z-score and z-score data for eight compounds are collected here from PubChem BioAssay.

SMILES strings stand for the structures. Calls of active or inactive are those of the source.

One test concerns the target Albumin (Bos taurus) (UniProt P02769). Nature of the test: bovine serum albumin binders on microarray, profiling panel, artefact control for SMM control protein annotation, biochemical, small-molecule microarray, Alexa647 label, 635/667 nm fluorescence (AID 1118).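 Note: score merges 667 nm emission intensity and signal-to-noise per printed compound spot.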 The conditions noted are these: BSA-A647 binding, fluorescence 635 nm, higher = more signal.
The nature of test [1]: small-molecule microarray binders of probe aXIP, primary screen, biochemical, NeuroSMM set, 635/667 nm fluorescence (AID 1119).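 Note: probe is the protein aXip251-270 applied at 1 µg/mL to compound-printed slides; binding of probe to printed compounds measured as 667 nm fluorescence plus signal to noise.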 The note with it: higher = more signal, called active from +8 up or from −8 down.
Test [2] in a line: small-molecule binders of probe aNOTCH3, primary screen, biochemical, small-molecule microarray, 635/667 nm fluorescence (AID 1120).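 Note: probe is a biotin-tagged antibody raised against NOTCH3 rather than NOTCH3 protein; score merges spot fluorescence near 667 nm with spot signal to noise.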 The conditions noted are these: higher = more signal.
A short description of test [3]: small-molecule binders of probe aNOTCH2, primary screen, biochemical, small-molecule microarray, 635/667 nm fluorescence (AID 1121).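 Note: score merges feature fluorescence read at 667 nm with its signal to noise.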 The conditions noted are these: higher = more signal.
Test [4] has as its target Carbonic anhydrase 2 (Homo sapiens) (UniProt P00918). Nature of the test: CAII small-molecule binders, profiling panel, biochemical, small-molecule microarray, Alexa647-labelled CAII (AID 1122). The note with it: CAII-A647 binding fluorescence, higher = more signal.
A short description of test [5]: COS7 lysate on small-molecule microarray, probe aHis, 635 nm (AID 1123).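 Note: z-score combines 667nm fluorescence intensity with signal-to-noise per printed compound spot.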 The note with it: COS7 cell lysate, fluorescence, higher = more signal.
Test [6] can be described thus: compound binding in COS7 lysate, probe aLAP1, primary screen, cell lysate, small-molecule microarray (AID 1124).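 Note: lysate comes from COS7 cells expressing LAP1 and is applied at 0.3 µg/mL; score merges spot fluorescence near 667 nm with signal-to-noise over triplicate slides.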 The note with it: probe aLAP1, fluorescence, higher = more signal.
The subject of the next test is Sam68 (KHDRBS1). Nature of the test: Sam68 small-molecule binders, primary screen, biochemical, small-molecule microarray, 635 nm fluorescence (AID 1125).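 Note: score merges 667 nm channel intensity with signal to noise over triplicate slides.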 The conditions noted are these: small-molecule microarray binding, higher = more signal.
Test [7] relates to Chordin-like protein 2 (CHRDL2). Nature of the test: CHRDL2 small-molecule binders, primary screen, biochemical, small-molecule microarray, 635 nm fluorescence (AID 1126).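 Note: printed compound slides probed with Chrdl2 protein at 4 µg/mL for 1 h at 4 C; score merges 667 nm emission intensity with signal to noise over three replicate slides.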 The conditions noted are these: small-molecule microarray binding, fluorescence 635 nm; higher = more signal.
In test [8] the target is Concanavalin-A (Canavalia ensiformis) (UniProt P02866). Nature of the test: ConA small-molecule binders, primary screen, artefact control for SMM control protein annotation, biochemical, small-molecule microarray, Alexa647 label, 635 nm (AID 1127).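 Note: z combines 667 nm emission intensity with signal-to-noise across three replicate slides.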 The note with it: ConA-A647 binding fluorescence, higher = more signal.
Sequence of Concanavalin-A (Canavalia ensiformis) (P02866 whole entry, looked up): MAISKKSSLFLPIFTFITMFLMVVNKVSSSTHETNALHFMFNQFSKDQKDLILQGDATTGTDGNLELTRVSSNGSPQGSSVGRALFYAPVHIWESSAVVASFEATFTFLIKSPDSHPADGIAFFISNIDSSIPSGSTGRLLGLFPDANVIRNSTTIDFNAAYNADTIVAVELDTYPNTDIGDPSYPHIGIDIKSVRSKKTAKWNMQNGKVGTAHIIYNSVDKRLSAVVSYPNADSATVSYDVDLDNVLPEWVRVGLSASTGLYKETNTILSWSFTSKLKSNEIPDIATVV
Test [9] in a line: anti-His antibody binders, primary screen, artefact control for SMM control protein annotation, biochemical, small-molecule microarray, 635 nm fluorescence (AID 1128).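 Note: score merges feature fluorescence with signal-to-noise for each printed compound spot.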 The note with it: anti-His Alexa647 antibody binding, higher = more signal.
Test [10] concerns Human papillomavirus type 1a E7 protein (residues 1-88). Nature of the test: HPV1a E7 small-molecule binders, primary screen, biochemical, small-molecule microarray, residues 1-88, 635 nm (AID 1129). The note with it: small-molecule microarray binding, fluorescence 635 nm; higher = more signal.
In test [11] the target is Focal adhesion kinase 1 (Homo sapiens) (UniProt Q05397). Nature of the test: small-molecule microarray binders of FAK, primary screen, biochemical, 635/667 nm fluorescence, BSA, DTT (AID 1130).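 Note: composite of spot emission at 667 nm and signal to noise over triplicate slides.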 The note with it: PTK2 binding, 635 nm fluorescence, higher = more signal.
Sequence of Focal adhesion kinase 1 (Homo sapiens) (Q05397 whole entry, looked up): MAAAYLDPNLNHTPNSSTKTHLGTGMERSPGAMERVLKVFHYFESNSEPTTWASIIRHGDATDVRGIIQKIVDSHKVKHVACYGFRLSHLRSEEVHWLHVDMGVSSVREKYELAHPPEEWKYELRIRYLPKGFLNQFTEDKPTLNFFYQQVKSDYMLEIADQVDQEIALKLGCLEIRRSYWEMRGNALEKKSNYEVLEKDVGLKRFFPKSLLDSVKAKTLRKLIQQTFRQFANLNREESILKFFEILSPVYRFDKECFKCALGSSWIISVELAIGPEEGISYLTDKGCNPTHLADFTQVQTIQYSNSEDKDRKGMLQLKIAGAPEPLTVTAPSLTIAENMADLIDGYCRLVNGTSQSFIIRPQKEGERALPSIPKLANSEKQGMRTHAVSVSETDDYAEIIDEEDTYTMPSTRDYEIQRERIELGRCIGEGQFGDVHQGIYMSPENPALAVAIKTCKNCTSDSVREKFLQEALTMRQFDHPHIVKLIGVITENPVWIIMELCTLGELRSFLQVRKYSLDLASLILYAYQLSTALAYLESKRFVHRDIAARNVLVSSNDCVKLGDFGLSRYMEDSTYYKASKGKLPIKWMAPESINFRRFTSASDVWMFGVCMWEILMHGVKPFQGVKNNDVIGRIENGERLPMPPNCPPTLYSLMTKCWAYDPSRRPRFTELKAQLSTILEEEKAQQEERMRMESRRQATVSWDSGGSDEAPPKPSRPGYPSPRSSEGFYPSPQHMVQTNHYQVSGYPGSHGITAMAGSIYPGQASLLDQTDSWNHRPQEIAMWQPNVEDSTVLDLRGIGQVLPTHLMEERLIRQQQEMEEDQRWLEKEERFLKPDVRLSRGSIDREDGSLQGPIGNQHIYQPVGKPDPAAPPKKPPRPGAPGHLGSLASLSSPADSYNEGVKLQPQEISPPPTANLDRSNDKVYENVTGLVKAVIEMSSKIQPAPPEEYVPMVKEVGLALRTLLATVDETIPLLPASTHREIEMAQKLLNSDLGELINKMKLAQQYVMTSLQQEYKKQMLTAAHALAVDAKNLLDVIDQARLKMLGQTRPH
For test [12], the system named is Fibrinogen (Alexa647-labelled). Nature of the test: fibrinogen binders on compound microarrays, profiling panel, artefact control for SMM control-protein annotation, biochemical, small-molecule microarray, 635/667 nm fluorescence (AID 1131).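 Note: z-score merges 667 nm fluorescence with per-spot signal-to-noise over triplicate slides.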 The note with it: fibrinogen-A647 binding fluorescence, higher = more signal.
The target in test [13] is Follistatin (Homo sapiens) (UniProt P19883). Nature of the test: follistatin binders on small-molecule microarrays, primary screen, biochemical, small-molecule microarray, 635/667 nm fluorescence (AID 1132). The note with it: FST binding, 635 nm fluorescence, higher = more signal.
Sequence of Follistatin (Homo sapiens) (P19883 whole entry, looked up): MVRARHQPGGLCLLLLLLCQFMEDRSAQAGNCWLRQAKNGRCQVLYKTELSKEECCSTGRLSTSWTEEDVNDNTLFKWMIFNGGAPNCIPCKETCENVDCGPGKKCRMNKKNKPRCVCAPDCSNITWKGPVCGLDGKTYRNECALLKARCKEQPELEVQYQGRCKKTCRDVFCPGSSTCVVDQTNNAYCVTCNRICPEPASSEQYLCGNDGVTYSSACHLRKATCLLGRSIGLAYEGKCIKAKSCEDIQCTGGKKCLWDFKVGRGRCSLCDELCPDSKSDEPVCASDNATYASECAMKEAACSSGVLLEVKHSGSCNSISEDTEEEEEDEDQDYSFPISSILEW
Test [14] addresses Fibroblast growth factor 2 (Homo sapiens) (UniProt P09038). Nature of the test: FGF2 binders on small-molecule microarrays, primary screen, biochemical, small-molecule microarray, 635/667 nm fluorescence (AID 1133). The note with it: small-molecule microarray binding, FGF2, fluorescence 635/667; higher = more signal.
Test [15] can be described thus: mitochondrial membrane potential change in A549 cells, profiling panel, cell-based, JC-1 fluorescence, basal, 24 h, 100 nL (AID 1138).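 Note: A549 lung adenocarcinoma cells under basal conditions with no added stimulus; test concentration not given here.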 The conditions noted are these: higher = more signal.
For another test, the system named is Lefty1. Nature of the test: Lefty1 binders on small-molecule microarrays, primary screen, biochemical, small-molecule microarray, 635/667 nm fluorescence (AID 1139). The note with it: small-molecule microarray binding, fluorescence 635/667; higher = more signal.
In test [16] the test system is wheat germ agglutinin (Triticum aestivum), Alexa647-labelled. Nature of the test: wheat germ agglutinin binders on compound microarrays, profiling panel, artefact control for SMM control-protein annotation, biochemical, small-molecule microarray, 635/667 nm fluorescence (AID 1140).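 Note: score merges 667 nm feature emission with signal to noise over triplicate slides.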 The note with it: WGA-A647 binding, 635 nm fluorescence, higher = more signal.
Test [17] deals with Luciferin 4-monooxygenase (Photinus pyralis) (UniProt P08659). Nature of the test: firefly luciferase enzyme inhibitors, primary screen, biochemical, luminescence, purified enzyme, 2006 set (AID 1141).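 Note: cell-free assay with purified firefly luciferase at 100 ng per well in PBS; test concentration not given here.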 The conditions noted are these: SteadyGlo luminescence, 30 min, higher = more signal, called active from +8 up or from −8 down.
Sequence of Luciferin 4-monooxygenase (Photinus pyralis) (P08659 whole entry, looked up): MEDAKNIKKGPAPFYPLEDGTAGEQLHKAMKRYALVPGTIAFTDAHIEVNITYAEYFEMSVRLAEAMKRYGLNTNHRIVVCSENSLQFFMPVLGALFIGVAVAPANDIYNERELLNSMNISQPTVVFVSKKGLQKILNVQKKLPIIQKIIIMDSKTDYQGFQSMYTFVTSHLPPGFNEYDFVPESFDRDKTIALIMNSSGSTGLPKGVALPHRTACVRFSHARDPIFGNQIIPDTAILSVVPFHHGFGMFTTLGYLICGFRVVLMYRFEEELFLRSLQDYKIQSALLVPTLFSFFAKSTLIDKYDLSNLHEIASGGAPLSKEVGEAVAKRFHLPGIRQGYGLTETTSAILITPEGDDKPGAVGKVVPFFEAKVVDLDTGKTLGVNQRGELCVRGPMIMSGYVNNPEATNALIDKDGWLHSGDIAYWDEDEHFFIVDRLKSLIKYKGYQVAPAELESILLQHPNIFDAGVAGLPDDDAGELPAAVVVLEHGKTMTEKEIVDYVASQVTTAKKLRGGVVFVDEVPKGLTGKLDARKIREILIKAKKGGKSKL

Sequence of Fibroblast growth factor 2 (Homo sapiens) (P09038 whole entry, looked up): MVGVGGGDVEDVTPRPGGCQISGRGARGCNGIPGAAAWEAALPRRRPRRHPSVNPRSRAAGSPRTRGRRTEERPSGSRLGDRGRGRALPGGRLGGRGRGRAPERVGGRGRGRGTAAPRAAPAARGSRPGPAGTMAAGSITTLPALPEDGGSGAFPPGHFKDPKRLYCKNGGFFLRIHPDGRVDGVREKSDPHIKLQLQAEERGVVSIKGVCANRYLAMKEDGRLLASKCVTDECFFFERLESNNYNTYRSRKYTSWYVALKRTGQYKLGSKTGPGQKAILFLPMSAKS
Sequence of Albumin (Bos taurus) (P02769 whole entry, looked up): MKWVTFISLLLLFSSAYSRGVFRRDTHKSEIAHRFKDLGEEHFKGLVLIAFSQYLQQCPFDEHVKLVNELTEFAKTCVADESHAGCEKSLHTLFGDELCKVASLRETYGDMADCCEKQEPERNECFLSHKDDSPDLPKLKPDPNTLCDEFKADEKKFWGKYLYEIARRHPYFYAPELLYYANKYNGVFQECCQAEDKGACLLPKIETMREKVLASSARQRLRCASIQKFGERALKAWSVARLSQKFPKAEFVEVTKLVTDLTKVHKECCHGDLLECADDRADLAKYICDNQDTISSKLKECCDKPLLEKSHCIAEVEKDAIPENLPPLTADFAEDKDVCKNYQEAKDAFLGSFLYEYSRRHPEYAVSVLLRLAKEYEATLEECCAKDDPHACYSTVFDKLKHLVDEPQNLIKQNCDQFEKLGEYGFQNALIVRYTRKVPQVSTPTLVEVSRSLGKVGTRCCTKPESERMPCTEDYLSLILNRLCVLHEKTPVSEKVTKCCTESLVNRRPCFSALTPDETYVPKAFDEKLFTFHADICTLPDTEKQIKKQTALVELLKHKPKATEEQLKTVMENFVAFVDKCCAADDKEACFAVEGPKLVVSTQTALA

For the compound `C=C(COC)C(=O)CC[C@@H](OC(C)=O)c1cccc(OCCO)c1`, the composite z-score in the test with Albumin (Bos taurus) is -0.693; in [2] it was -0.0647; in test [3], -0.125; in [4], 0.59; in [5], -0.591; in [6] it was -0.621. Further, the composite z-score in the test with Sam68 (KHDRBS1) is -0.873; in test [7] it was -0.109; in test [8] it was -0.797; in test [9], 0.0219; in test [10], -1.04; in [11] it was -0.653. Besides, the composite z-score was 0.567 in test [12]; 1.09 in [13]; 1.48 in [14]; 0.146 with Lefty1; 0.0226 in test [16]. In test [1], the composite Z-score was -0.0662 (inactive). Also, the z-score in test [15] is 0.655; in test [17], -1.76 (inactive).
As to `CCCCCN1CC=CC23O[C@@H]4/C=C\CCCOC(=O)C4[C@H]2C(=O)N(C(C)CO)[C@@H]3C1=O` (stereo not given in full), the composite z-score is 0.356 with Albumin (Bos taurus); -0.427 in test [2]; -0.169 in [3]; 0.839 in [4]; 0.626 in [5]; -0.0467 in test [6]. For the same compound, the composite z-score with Sam68 (KHDRBS1) was 0.0008; in [7], -1.14; in test [8], -0.734; in test [9], 0.465; in [10] it was -0.402; in test [11], -0.249. Further, the composite z-score in test [12] was 0.659; in [13], -0.87; in test [14] it was -1.08; in the test with Lefty1 it was -0.476; in test [16], 0.916. In addition, the composite Z-score in test [1] was 0.0199 (inactive). In addition, the z-score in test [15] was 0.17; in [17] it was -0.179 (inactive).
As to `[N-]=[N+]=Nc1ccccc1C[C@]1(C(=O)NCCN2CCOCC2)COC(c2ccc(OCCCO)cc2)=N1`, the composite z-score with Albumin (Bos taurus) is 0.18; in [2], -0.0745; in [3], 0.0328; in test [4], 0.348; in [5], 1.87; in test [6], 1.26. The composite z-score in the test with Sam68 (KHDRBS1) was determined as 1.15; in test [7], 0.376; in test [8], 1.1; in test [9], 1.34; in test [10], 1.26; in test [11], 0.696. Also, the composite z-score in test [12] was 0.649; in [13], 1.02; in test [14] it was 1.04; with Lefty1, -0.494; in [16] it was 0.607. Also, the composite Z-score in test [1] was -0.34 (inactive). For the same compound, the z-score is 2.08 in test [15] and -2.91 (inactive) in test [17].
On to `CCCN1C(=O)[C@@]2(Cc3ccccc31)N=C(c1ccc(OCCCO)cc1)O[C@H]2c1ccccc1`, for which the composite z-score was -0.324 with Albumin (Bos taurus); 0.0916 in test [2]; 0.0118 in [3]; 0.523 in test [4]; 1.88 in test [5]; 0.587 in [6]. In addition, the composite z-score with Sam68 (KHDRBS1) amounted to 1.31; in test [7], 0.201; in [8], 1.13; in test [9], 0.293; in test [10] it was 1.17; in [11] it was 0.881. The composite z-score in test [12] turned out to be 0.829; in test [13], 1.23; in test [14], 1.31; in the test on Lefty1 it was 0.256; in test [16], 0.801. Moreover, the composite Z-score in [1] is 0.953 (inactive). Further, the z-score in test [15] is 1.69; in [17] it was -3.25 (inactive).
On to `CCCCNC(=O)c1ccc(C#CC(C)(C)C)c(OC(C)=O)c1`, for which the composite z-score in the test with Albumin (Bos taurus) is 0.691; in test [2], 0.0744; in [3] it was -0.181; in test [4] it was 0.728; in test [5], -0.0302; in test [6], -0.0555. Besides, the composite z-score with Sam68 (KHDRBS1) worked out at 1.02; in test [7], 0.641; in test [8] it was 0.744; in test [9], 0.213; in test [10], 0.712; in test [11], 0.797. In addition, the composite z-score in test [12] was 0.587; in [13] it was 0.665; in test [14], 0.553; in the test on Lefty1 it was 0.777; in [16], 0.64. Moreover, the composite Z-score in test [1] is 0.0956 (inactive). The z-score in [15] is -0.895; in [17] it was 0.856 (inactive).
In the case of `COc1ccc(CCNC(=O)[C@@H]2c3ccccc3C(=O)N(C3CCCCC3)[C@H]2c2ccc(CO)cc2)cc1`, the composite z-score is -0.295 in the test with Albumin (Bos taurus); -0.119 in test [2]; -0.0317 in test [3]; 0.608 in test [4]; 2.15 in test [5]; 0.922 in [6]. In addition, the composite z-score in the test with Sam68 (KHDRBS1) is 0.508; in [7], -0.524; in test [8] it was 0.802; in [9], 1.01; in [10], 0.883; in test [11] it was 1.19. Moreover, the composite z-score was 0.144 in test [12]; 0.441 in [13]; 1.74 in [14]; -0.359 in the test with Lefty1; 0.771 in test [16]. Moreover, the composite Z-score in test [1] was 0.0861 (inactive). The z-score is -0.263 in test [15] and -0.323 (inactive) in test [17].
`CCCC=C(CCC)[C@@H](NC(=O)C(C)(C)C)c1ccc(C(=O)OC)cc1`: the composite z-score was 0.991 in the test with Albumin (Bos taurus); 0.25 in test [2]; 0.0199 in test [3]; 0.441 in test [4]; 2.76 in [5]; 0.103 in test [6]. In addition, the composite z-score was 0.622 in the test on Sam68 (KHDRBS1); -0.91 in test [7]; 0.869 in test [8]; 0.933 in test [9]; 1.01 in test [10]; 0.451 in [11]. Also, the composite z-score is 0.972 in test [12]; 0.156 in [13]; -0.764 in [14]; -0.947 in the test on Lefty1; 0.995 in test [16]. Further, the composite Z-score in test [1] was 0.29 (inactive). Besides, the z-score is 2.85 in [15] and 1.91 (inactive) in [17].
As to `CCCC[C@@H](O)C1=C(COC)C[C@H]2C(=O)N(C)C(=O)[C@H]2[C@H]1CO`, the composite z-score with Albumin (Bos taurus) is 0.277; in [2], -0.139; in [3] it was -0.217; in [4], 0.183; in test [5], -0.419; in test [6], 0.0048. Moreover, the composite z-score is -0.0046 in the test on Sam68 (KHDRBS1); 0.831 in test [7]; 0.256 in [8]; 0.217 in test [9]; -0.165 in [10]; -0.185 in [11]. The composite z-score in [12] is 0.171; in test [13] it was 0.504; in [14] it was 0.201; in the test with Lefty1 it was 1.14; in test [16], -0.11. In [1], the composite Z-score is 0.0275 (inactive). Moreover, the z-score is -0.278 in test [15] and 0.0646 (inactive) in test [17].
